Assay results reported in PubChem BioAssay (Tox21).
Several values for one entry are separate records, joined by “and”; a condition that tells them apart may be missing. Equal entries are not always repeated. Records with an inconclusive call do not appear. Some structures have more than one record in an assay (separate samples or runs), and their calls can disagree. Activity calls are given as the source filed them. Calls follow the shape of the dose curve; as a rule, active = well fitted curve in the direction sought with a large enough effect in the repeat runs; inconclusive = weak or mixed curves; inactive = no such curve, though single readings can be large; an effect the other way counts as inactive or inconclusive. Starred links: 1 amine or outer side, 2 acyl side, 3 side chain; linkers in the order of their positions; H or OH if unused. Positions of bridges follow the written chain, without caps; N, C: chain ends. Non-standard residues stand in square brackets, D forms with d. Residues, ends and D or L forms follow the SMILES beside them. Chains are numbered I, II in the order given. Actinocin(9to1) = Cc1c2oc3c(C)ccc(C(=O)[*:1])c3nc-2c(C(=O)[*:2])c(N)c1=O; NMeV = CN[C@H](C(=O)O)C(C)C; Sar = CNCC(=O)O

Tests used:
[1] = A CellTox Green Cytotoxicity Assay to monitor cytotoxicity in HEK293 cells - 40 hour (AID 1224871); also: nearly all actives have a fitted effect of over 45% in size; also: potency is read from the fitted curve at half-maximal effect
Outline: (§1)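 Nonlytic real-time cytotoxicity: HEK293 + CellTox Green reagent plated, 5 h preincubation, pintool compound addition (23 nL in DMSO), 37 C for 40 h, fluorescence measured at successive time points.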

[2] = qHTS RealTime-Glo MT Cell Viability Assay in HEK293 cells - 16 hour (AID 1224872); also: nearly all actives have a fitted effect of over 50% in size; also: potency is read from the fitted curve at half-maximal effect; as to activity change, negative = cytotoxicity: top concentration of the series differs between compounds
Outline: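 Viability tracked continuously by luminescence as live cells reduce a prosubstrate for NanoLuc; HEK293 cells preincubated 5 h, compound-treated at 37 C, and read at 0, 8, 16, 24, 32 and 40 h.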

[3] = qHTS RealTime-Glo MT Cell Viability Assay in HepG2 cells - 8 hour (AID 1224873); also: nearly all actives have a fitted effect of over 55% in size; also: potency is read from the fitted curve at half-maximal effect
Outline: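 HepG2 cells (600/well) mixed with RealTime-Glo MT reagent, settled 5 h at 37 C/5% CO2 before compound addition. Nonlytic NanoLuc luminescence from viable-cell prosubstrate reduction read repeatedly during 40 h treatment at 37 C.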

[4] = qHTS RealTime-Glo MT Cell Viability Assay in HEK293 cells - 40 hour (AID 1224874); conditions: RealTime-Glo luminescence; max response: stronger effect = lower value; also: nearly all actives have a fitted effect of over 50% in size; also: potency is read from the fitted curve at half-maximal effect
Outline: (§2)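 Cells were seeded together with NanoLuc luciferase and a prosubstrate that viable cells reduce to a luciferase substrate. After a 5 h incubation at 37 C/5% CO2, compounds were added and luminescence was measured repeatedly during 40 h of treatment.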

[5] = A CellTox Green Cytotoxicity Assay to monitor cytotoxicity in HEK293 cells - 24 hour (AID 1224875); also: series mostly up to about 77 µM; nearly all actives have a fitted effect of over 45% in size
Outline: as §1

[6] = A CellTox Green Cytotoxicity Assay to monitor cytotoxicity in HepG2 cells - 16 hour (AID 1224876); also: nearly all actives have a fitted effect of over 45% in size; also: potency is read from the fitted curve at half-maximal effect
Outline: (§3)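 Read-out is fluorescence of a cyanine dye excluded from live cells that stains DNA of dead HepG2 cells, with signal proportional to cytotoxicity. Plates were read at 0, 8, 16, 24, 32 and 40 h after compound addition.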

[7] = qHTS RealTime-Glo MT Cell Viability Assay in HepG2 cells - 32 hour (AID 1224877); also: nearly all actives have a fitted effect of over 55% in size; also: potency is read from the fitted curve at half-maximal effect
Outline: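 Viability was tracked continuously by NanoLuc luminescence from prosubstrate reduced by living HepG2 cells, at successive time points over 40 h of compound exposure. Cells with reagent were preincubated 5 h at 37 °C before compound addition.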

[8] = A CellTox Green Cytotoxicity Assay to monitor cytotoxicity in HepG2 cells - 24 hour (AID 1224878); also: nearly all actives have a fitted effect of over 45% in size; also: potency is read from the fitted curve at half-maximal effect
Outline: as §3

[9] = qHTS RealTime-Glo MT Cell Viability Assay in HEK293 cells - 0 hour (AID 1224880)
Outline: as §2

[10] = A CellTox Green Cytotoxicity Assay to monitor cytotoxicity in HepG2 cells - 40 hour (AID 1224879); also: nearly all actives have a fitted effect of over 40% in size; also: potency is read from the fitted curve at half-maximal effect
Outline: as §3
% is scaled to controls: 0 for no effect and ±100 for the full control effect.

Nc1ccc(O)cc1
50.9 µM (active) and inactive: Potency [3]
40.4 µM (active) and inactive: Potency [2]
active: Potency [4] 32.1 µM
25.5 µM (active) and inactive: Potency [1]
inactive: max response [4] 18.9% | Potency [5] | Potency [6] | Potency [7] | Potency [8] | Potency [9]

c1cnc2cc3c(cc2n1)C1CNCC3C1
inactive: Potency [1] | Potency [2] | Potency [3] | max response [4] 11% | Potency [5] | Potency [6] | Potency [7] | Potency [8] | Potency [10] | Potency [9]

Cc1occc(=O)c1OC(=O)C(C)C
inactive: Potency [1] | Potency [2] | Potency [3] | max response [4] -0.202% | Potency [5] | Potency [6] | Potency [7] | Potency [8] | Potency [10] | Potency [9]

C=C(C)C(=O)O
inactive: Potency [1] | Potency [2] | Potency [3] | max response [4] -0.401% and 9.57% | Potency [5] | Potency [6] | Potency [7] | Potency [8] | Potency [10] | Potency [9]

CC(=O)Nc1ccc(C(=O)CCl)cc1
inactive and 13.8 µM (active): Potency [2]
active: Potency [4] 21.9 µM
inactive and 15.5 µM (active): Potency [1]
inactive and 21.9 µM (active): Potency [7] | Potency [8]
inactive: Potency [3] | max response [4] 19.7% | Potency [6] | Potency [9]

CC1COC(=O)O1 (stereo not drawn)
inactive and 43.6 µM (active): Potency [8] | Potency [10]
inactive: Potency [1] | Potency [2] | Potency [3] | max response [4] 9.29% and -24.4% | Potency [5] | Potency [7] | Potency [9]
inactive and 38.9 µM (active): Potency [6]

CO[Si](OC)(OC)c1ccccc1
inactive: Potency [1] | Potency [2] | Potency [3] | max response [4] 0.242% | Potency [5] | Potency [6] | Potency [7] | Potency [8] | Potency [10] | Potency [9]

CC1=CC(=O)c2ccccc2C1=O
active: Potency [1] 21.9 µM and 23.9 µM | Potency [2] 13.8 µM and 23.9 µM | Potency [3] 38.9 µM | Potency [4] 15.5 µM | Potency [6] 49 µM and 26.8 µM | Potency [7] 49 µM | Potency [8] 43.6 µM and 26.8 µM

CCCCCCCCCCCCCCCCCl
inactive: cytotoxicity increase [1] 10.8% [at 15.8 µM] | activity change, negative = cytotoxicity [2] 1.99% [at 15.8 µM] | viability change, negative = cytotoxic [3] 0.131% [at 15.8 µM] | max response [4] 0.0293% | activity change [5] 8.22% [at 15.8 µM, stronger effect = higher value] | cytotoxicity increase [6] 3.3% [at 15.8 µM] | activity change, negative = cytotoxic [7] 6.67% [at 15.8 µM] | cytotoxicity [8] 2.62% [at 15.8 µM] | activity change, negative = cytotoxicity [9] 2.19% [at 15.8 µM]

OCC(CO)N[C@H]1C[C@](O)(CO)[C@@H](O)[C@H](O)[C@H]1O
inactive: Potency [1] | Potency [2] | Potency [3] | max response [4] 11.4% | Potency [5] | Potency [6] | Potency [7] | Potency [8] | Potency [9]

O=C(O)CP(=O)(O)O
inactive: Potency [1] | Potency [2] | Potency [3] | max response [4] -6.08% | Potency [5] | Potency [6] | Potency [7] | Potency [8] | Potency [9]

O=C(O)CCc1ccccc1
inactive: Potency [1] | Potency [2] | Potency [3] | max response [4] 3.43% | Potency [6] | Potency [7] | Potency [8] | Potency [10] | Potency [9]

CCOC(=O)C(C)C(C)=O (stereo not drawn)
inactive: Potency [1] | Potency [2] | Potency [3] | max response [4] -0.314% | Potency [5] | Potency [6] | Potency [7] | Potency [8] | Potency [9]

CC(COc1ccccc1)N(CCCl)Cc1ccccc1 (stereo not drawn)
55.5 µM (active) and inactive: Potency [8]
inactive: Potency [3] | Potency [5] | Potency [6] | Potency [7] | Potency [9]
active: Potency [1] 49.5 µM and 21.3 µM | Potency [2] 49.5 µM and 49 µM | Potency [4] 49.5 µM and 49 µM

Cc1c2oc3c(C)ccc(C(=O)N[C@@H]4C(=O)N[C@H](C(C)C)C(=O)N5CCC[C@H]5C(=O)N(C)CC(=O)N(C)[C@@H](C(C)C)C(=O)O[C@@H]4C)c3nc-2c(C(=O)N[C@@H]2C(=O)N[C@H](C(C)C)C(=O)N3CCC[C@H]3C(=O)N(C)CC(=O)N(C)[C@@H](C(C)C)C(=O)O[C@@H]2C)c(N)c1=O (I: T[dV]P[Sar][NMeV] / II: T[dV]P[Sar][NMeV]; ester I:1-I:C, II:1-II:C; linker I:N-II:N via Actinocin(9to1))
inactive: Potency [1] | Potency [5] | Potency [6] | Potency [8] | Potency [9]
active: Potency [2] 33.7 nM and 120 nM | Potency [3] 9.5 µM and 10.7 µM | Potency [4] 8.5 nM and 16.9 nM

O=C(Oc1ccccc1)c1ccccc1O
inactive: Potency [1] | Potency [2] | Potency [3] | max response [4] -18.8% and -3% and 3.05% | Potency [5] | Potency [6] | Potency [7] | Potency [8] | Potency [10] | Potency [9]

O=C(O)c1cccc(C(=O)O)c1
inactive: Potency [1] | Potency [2] | Potency [3] | max response [4] 5.05% and -3.16% | Potency [5] | Potency [6] | Potency [7] | Potency [8] | Potency [10] | Potency [9]
